Type in all cases: functional
Assay [1] deals with Plasmodium falciparum. The assay can be described thus: GSK_TCMDC: Inhibition of Plasmodium falciparum 3D7 in whole red blood cells, using parasite LDH activity as an index of growth. Test compounds present at 2uM.
Assay [2] deals with Plasmodium falciparum. Put plainly: GSK_TCMDC: Inhibition of Plasmodium falciparum Dd2 in whole red blood cells, using parasite LDH activity as an index of growth. Test compounds present at 2uM.
The subject of another assay is HepG2. The assay can be described thus: GSK_TCMDC: Percent inhibition of human HepG2 cell line. Test compounds present at 10uM.

The term Inhibition denotes the relative decrease from the control value, in per cent. A higher Inhibition goes with strong suppression. `Cl.N#Cc1ccc2c(c1)CCN(CCC1CCC(NC(=O)/C=C/c3cccc4cc[nH]c34)CC1)CC2` (centres undefined): the Inhibition with Plasmodium falciparum [1] is 89%; in the assay with Plasmodium falciparum [2], 29%; with HepG2 it was 22%.

On to `c1ccc2c(CNc3nc(NCC4CCCCC4)nc4[nH]cnc34)cccc2c1`, for which the Inhibition in the assay on Plasmodium falciparum [1] came to 89%; in the assay with Plasmodium falciparum [2], 44%; in the assay with HepG2 it was 0%.

Turning to `CCN(CC)CCOc1ccc(Nc2ncc3cc(-c4c(Cl)cccc4Cl)c(=O)n(C)c3n2)cc1` [PD-0166285], the Inhibition was found to be 90% with Plasmodium falciparum [1], 91% in the assay on Plasmodium falciparum [2] and 72% with HepG2.

As to `NCC1CCCN1Cc1ccc(-c2ccc(-c3nc4ccccc4[nH]3)s2)cc1.O=C(O)C(F)(F)F` (centres undefined), the Inhibition in the assay on Plasmodium falciparum [1] turned out to be 98%; in the assay with Plasmodium falciparum [2], 97%; with HepG2 it was 17%.

Turning to `COc1ccc(OC)c(-c2ccc(O)c(CNCC(C)c3ccccc3)c2)c1` (centres undefined), the Inhibition in the assay on Plasmodium falciparum [1] is 98%; in the assay on Plasmodium falciparum [2], 96%; in the assay with HepG2 it was 26%.

On to `Fc1cc(Cl)ccc1Nc1ccnc2cc(-c3ccc(CN4CCSCC4)o3)ccc12`, for which the Inhibition with Plasmodium falciparum [1] is reported as 100%; in the assay with Plasmodium falciparum [2] it was 99%; in the assay with HepG2 it was 17%.

In the case of `O=C(CC1CCCC1)N(Cc1ccc(-c2ccc(CNC3Cc4ccccc4C3)cc2)cc1)CC1CCCCN1.O=C(O)C(F)(F)F` (centres undefined), the Inhibition amounted to 88% in the assay with Plasmodium falciparum [1], 86% in the assay on Plasmodium falciparum [2] and 41% in the assay on HepG2.

On to `COc1ccc(-n2ccnc2SCC(=O)Nc2cc(Cl)ccc2OC)c(OC)c1`, for which the figures for the Inhibition in the assay on Plasmodium falciparum [1], with Plasmodium falciparum [2] and in the assay with HepG2 were 96%, 92% and 0%, respectively.
